SARS PLP yeast: SARS-CoV PLP inhibition in yeast; actives 0.19% (n = 330,000); AID 485353; S. cerevisiae expressing SARS-CoV PLpro, growth rescue; Potency, µM (series often up to 32.9 µM), hits mostly activators; calls by dose curve; also: nearly all actives have a fitted effect of over 55% in size
Pf growth 48h: P. falciparum growth inhibition at 48 hours (one generation). actives 5.9% (n = 310,000). Potency, µM (highest dose often 28.7 µM), hits mostly inhibitors. P. falciparum luciferase growth in erythrocytes, 48 h
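Read-out is firefly luciferase luminescence from an integrated reporter in P. falciparum, so falling signal marks reduced parasite growth. Infected erythrocytes were at 2% hematocrit and 0.1% parasitemia (final) in Albumax-supplemented RPMI 1640.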
NS1 inh: inhibitors of influenza NS1 protein function. AID 2326. actives 0.4% (n = 270,000). Potency, µM (doses to about 46.1 µM); calls by dose curve; also: actives are rising curves; nearly all actives have a fitted effect of over 50% in size
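In this qHTS, NS1 from influenza A is expressed in budding yeast, where it slows growth. Cells are switched from glucose to 2% galactose medium (pH 6.0, -URA), treated with compound, and growth recovery is read at OD600.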
Pf growth 96h: P. falciparum growth inhibition at 96 hour, primary screen for plastid delayed-death inhibitors. P. falciparum luciferase reporter growth, 96 h. Potency, µM (series often up to 28.7 µM), actives largely listed as inhibitors. actives 6.9% (n = 320,000). AID 504834
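Erythrocytes infected with luciferase-expressing P. falciparum were dispensed at 2% hematocrit and 0.05% parasitemia (final), then incubated with compounds 96 hours at 37 C in 5% CO2. Luminescence after detection reagent addition reported growth.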
Shiga inhibitor: blocks Shiga toxin action in Vero cells; AID 2315; Vero cells, Shiga toxin protein synthesis inhibition reporter; inhibition, % at 38.7 µM; actives 9.2% (n = 290,000); in the data active = inhibition mostly above about 28%, no sharp cut-off; inactive = mostly below about 43%
Cycloheximide cs: counter-screen hit for Shiga toxin inhibitors, cycloheximide; cell reporter, cycloheximide protein synthesis inhibition counterscreen; max response, %; actives 12% (n = 300,000); AID 2314; in the data active = max response mostly above about 13%, no sharp cut-off; inactive = mostly below about 14%; also: read at 38.3 µM for the half of the compounds with a filed dose
Each line names hits and unclear results; the compound was inactive in the other large screens. Most compounds without a hit are left out; they make up all but 21% or so of the library. Unless noted, calls follow the shape of the dose curve; as a rule, active = well fitted inhibition curve with a large enough effect; inconclusive = small, poorly fitted or top-dose-only effect, or another doubt; inactive = no such curve, though single readings can be large or run the other way.

Cc1ccc2[nH]c3c(c2c1)CCCC3C(N)=O (stereo not given)	none
Cc1c(CCC(=O)NCCCn2ccnc2)c(=O)oc2cc3oc4c(c3cc12)CCCC4	Pf growth 48h 10.4µM, Pf growth 96h inconclusive
CCCOc1ccc(C(=O)c2nc3c(n2O)CCCC3)cc1	Pf growth 48h inconclusive, Pf growth 96h inconclusive, Shiga inhibitor 50
CCC(Sc1nc2ccc(N)cc2s1)C(=O)Nc1nccs1 (stereo not given)	none (no result: Pf growth 48h)
C#CCOCCOCCOCCNc1nc(N2CCN(C(=O)[C@H](CCCCN)n3cc(CN)nn3)CC2)nc(N2CCN(C(=O)[C@H](CCC(=O)O)n3cc(CN)nn3)CC2)n1	none (no result: Pf growth 48h, NS1 inh, Pf growth 96h, Shiga inhibitor, Cycloheximide cs)
C=CCn1c(SCC(=O)Nc2ccc(F)cc2F)nnc1-c1cnccn1	Shiga inhibitor 44.7, Cycloheximide cs 26.5
O=C(COc1ncnc2cc(Cl)ccc12)c1ccccc1	Shiga inhibitor 98, Cycloheximide cs 45
Cc1cc(C)n2nc(CC(=O)NNC(=O)COc3ccccc3)nc2n1	none
CCCN1Cc2cccc(C(=O)NC(CC(=O)OCC)c3ccc(OC(C)C)cc3)c2C1=O (stereo not given)	Pf growth 48h 13µM (no result: NS1 inh)
CN[C@H]1[C@H](O)[C@@H](O[C@@H]2[C@H](O)[C@@H](O[C@H]3OC(CN)=CC[C@H]3N)[C@@H](N)C[C@H]2N)OC[C@@]1(C)O	none (no result: SARS PLP yeast, NS1 inh, Shiga inhibitor, Cycloheximide cs)
COC(=O)CSc1nnc(-c2c[nH]c3ccccc23)o1	Pf growth 96h inconclusive (no result: Shiga inhibitor)
CCC(C)(C(=O)NC1CCCC1)N(C(=O)CC1NC(=O)NC1=O)c1c(C)n(C)n(-c2ccccc2)c1=O (stereo not given)	none (no result: NS1 inh)
Cc1noc(NS(=O)(=O)c2ccc(NC(=O)/C=C/c3ccc(C(C)C)cc3)cc2)c1C	Pf growth 96h 10µM
COc1cc(C(=O)Nc2ccc(NC(=O)c3cccc(Cl)c3)nc2)cc(OC)c1OC	Pf growth 48h 2.62µM
O=C(O)/C=C/C(=O)Nc1ccc(C2(c3ccc(NC(=O)/C=C/C(=O)O)cc3)c3ccccc3-c3ccccc32)cc1	Pf growth 48h inconclusive
O=C(C1=C[C@H](C2CC2)C[C@H](OCc2ccc(CO)cc2)O1)N1CCN(Cc2ccc3c(c2)OCO3)CC1	Pf growth 48h inconclusive, Pf growth 96h inconclusive
C#CCOCCOCCOCCNc1nc(N2CCN(C(=O)CCCCCCCCCCNC(=O)[C@H]([C@@H](C)CC)n3cc(CCCCCN)nn3)CC2)nc(N2CCN(C(=O)CCCCCCCCCCNC(=O)[C@H](CCCCN)n3cc(CCCC(=O)O)nn3)CC2)n1	Pf growth 48h 12µM, Pf growth 96h inconclusive (no result: NS1 inh, Shiga inhibitor, Cycloheximide cs)
CCCn1c(SCC(=O)c2ccc3c(c2)OCCO3)n[nH]c1=O	Pf growth 96h inconclusive, Shiga inhibitor 62, Cycloheximide cs 30 (no result: NS1 inh)
Cc1ccc(NC(=O)c2cccs2)cc1NC(=O)c1cccc(F)c1	Pf growth 96h inconclusive
COc1ccc(C(=O)Nc2cnc(NC(=O)c3cccs3)cc2C)cc1	Pf growth 96h inconclusive, Cycloheximide cs 46.3
C[C@@H]1CN([C@@H](C)CO)C(=O)c2cc(NC(=O)Nc3ccc(F)cc3)ccc2O[C@@H]1CN(C)Cc1ccc(Oc2ccccc2)cc1	none (no result: Pf growth 48h, NS1 inh, Pf growth 96h, Shiga inhibitor, Cycloheximide cs)
O=C(CCCOc1ccccc1)Nc1ccc(S(=O)(=O)N2CCOCC2)cc1	Pf growth 48h 12µM, Pf growth 96h inconclusive
CCN1C(=O)[C@H]2[C@@H](c3ccc(-c4ccc(F)cc4)cc3)N[C@@](C)(C(=O)OC)[C@H]2C1=O	none (no result: Pf growth 48h, NS1 inh, Pf growth 96h, Shiga inhibitor, Cycloheximide cs)
Cn1nnnc1Sc1ncnc2scc(-c3ccc(C#N)cc3)c12	Pf growth 48h 4.7µM, Pf growth 96h 1.9µM (no result: NS1 inh, Shiga inhibitor, Cycloheximide cs)
CCN1CCN(/C=N/c2nc(C)cs2)CC1	Shiga inhibitor 76, Cycloheximide cs 33
COC(=O)CSc1nc2cc(OC)ccc2cc1C#N	Shiga inhibitor 68, Cycloheximide cs 53 (no result: Pf growth 96h)
CC1(C)CC(NC(=O)CCc2nnc(CCCCc3ccccc3)o2)CCO1 (stereo not given)	Pf growth 96h 10µM
O=c1c2cc(-c3ccccc3)sc2nc2n1CCC2	Shiga inhibitor 103, Cycloheximide cs 47
CCOc1ccc(C2C=C(c3ccc(C)cc3)Nc3ncnn32)cc1 (stereo not given)	Pf growth 48h 10µM
O=C(Nc1ccc(Br)cc1F)c1ccc2nsnc2c1	Shiga inhibitor 62, Cycloheximide cs 33
O=C(CSc1ncnc2sc(-c3ccccc3)cc12)NC1CCS(=O)(=O)C1 (stereo not given)	Pf growth 96h inconclusive (no result: NS1 inh)
CC(C)Oc1ccc(CCC(=O)N/N=C/c2ccc3c(c2)OCO3)cc1	none (no result: Pf growth 48h)
Cc1cccc(C)c1NC(=O)CN(C)C(=O)C1=COCCO1	Pf growth 96h inconclusive (no result: NS1 inh, Shiga inhibitor, Cycloheximide cs)
CS(=O)(=O)N(CC(=O)NCCSC1CCCCC1)c1ccccc1	none
O=C(O)C1=C[C@@H](c2ccc3c(c2)OCO3)C[C@@H](OCc2ccc(CO)cc2)O1	none
CCc1ccc(OCCCCN(C)Cc2ccccc2)cc1	Pf growth 96h 13.1µM (no result: Shiga inhibitor)
C[C@@H](C(=O)NNC(=O)c1ccc(Cl)cc1)N1C(=O)C2CC=CCC2C1=O (stereo not given in full)	none (no result: Pf growth 48h, NS1 inh, Pf growth 96h, Shiga inhibitor, Cycloheximide cs)
Cc1ccccc1C(=O)N1CCC(C(=O)OCc2nc(N)nc(Nc3ccccc3)n2)CC1	Pf growth 48h inconclusive, Pf growth 96h 13.1µM (no result: NS1 inh, Shiga inhibitor, Cycloheximide cs)
Cc1ccc(NC(=O)CC2SC(=O)N(c3ccccc3)C2=O)cc1 (stereo not given)	Shiga inhibitor 51, Cycloheximide cs 27
COc1ccc(C(=O)NCc2ccc(-c3nc4ccccc4s3)cc2)cc1OC	none (no result: Pf growth 96h)
Cc1cc(-c2nnc(SCc3ccccn3)o2)no1	none (no result: Pf growth 96h)
O=C(NC1CCCCCCC1)c1ccc(Br)o1	Shiga inhibitor 83.5, Cycloheximide cs 24.9
CSc1ccccc1NC(=O)c1cccnc1	Cycloheximide cs 15
Cc1ccc(S(=O)(=O)N2CCC(C(=O)NC3CC3)CC2)cc1	Pf growth 48h 2.3µM
CCOc1ccc2[nH]c3c(NCCCOC)ncnc3c2c1	Pf growth 96h inconclusive, Shiga inhibitor 48, Cycloheximide cs 35 (no result: Pf growth 48h)
Clc1ccc(-c2csc(N3CCCCCC3)n2)cc1	Pf growth 96h inconclusive, Cycloheximide cs 22
Cc1ccc(S(=O)(=O)Nc2nc(-c3ccccc3)cs2)cc1	none
Cc1nc(NC(=O)c2ccccc2)sc1-c1csc(N)n1	Pf growth 48h 1.9µM, Shiga inhibitor 48, Cycloheximide cs 29
CCc1cccc(NC(=O)Cc2ccc(OC)c(OC)c2)c1	none
O=C(O)c1cc(S(=O)(=O)Nc2ccc3cn[nH]c3c2)ccc1Cl	none (no result: Pf growth 48h, NS1 inh, Pf growth 96h, Shiga inhibitor, Cycloheximide cs)
CCOC(=O)c1c(NC(=S)Nc2ccccc2)sc2c1CC(C)(C)SC2	none
CCOc1ccc(-c2c(C(=O)N/N=C/c3cccc(Br)c3)nnn2-c2nonc2N)cc1	Pf growth 48h inconclusive, Pf growth 96h 2.94µM
O=C(NCC1CCCCC1)c1cccc([N+](=O)[O-])c1	Pf growth 48h 5.2µM, Pf growth 96h inconclusive
COc1ccc(NC(=O)C(=O)NCC(c2ccco2)N2CCc3ccccc3C2)cc1OC (stereo not given)	Pf growth 48h 12µM, Pf growth 96h inconclusive (no result: NS1 inh, Shiga inhibitor, Cycloheximide cs)
COc1cc(OC)c(S(=O)(=O)NC(C)C)cc1C(=O)O	none
COc1ccccc1NS(=O)(=O)c1cc(C(=O)NCC(c2ccco2)N2CCCCC2)ccc1C (stereo not given)	Pf growth 48h 12µM, Pf growth 96h 8.3µM (no result: SARS PLP yeast, NS1 inh, Shiga inhibitor, Cycloheximide cs)
COc1ccc(N2CCN(C(=O)CSc3ccc(C)cc3)CC2)cc1	Pf growth 96h inconclusive
O=C(Nc1nnc(-c2cccs2)o1)c1cc(-c2ccccc2)nc2ccccc12	none

Screening data deposited in PubChem BioAssay by National Center for Advancing Translational Sciences (NCATS).
